Results as given in PubChem BioAssay (NCI).
About 83,000 compounds went through this panel and 20% of them were active in at least one assay; those are over-represented in the sample as a whole.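 Activity criterion: percent growth below 10, measured after cells in 96-well plates were exposed to a single compound concentration for 48 hours.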 A number with no mark means an inactive call. The source made the active and inactive calls.

Legend:
Assay in all cases: NCI-60 one-dose screen, 48 h (100 = growth as untreated, 0 = no growth, -100 = all killed)
Conditions in all cases: 10 µM unless noted
[1] = system: SNB-75 CNS
[2] = system: SNB-19 CNS
[3] = system: U251 CNS
[4] = system: SK-MEL-5 melanoma
[5] = system: UACC-62 melanoma
[6] = system: LOX IMVI melanoma
[7] = system: SK-MEL-28 melanoma
[8] = system: EKVX NSCLC
[9] = system: SN12C renal
[10] = system: UO-31 renal
[11] = system: TK-10 renal
[12] = system: ACHN renal
[13] = system: CAKI-1 renal
[14] = system: A498 renal
[15] = system: CCRF-CEM leukemia
[16] = system: MOLT-4 leukemia
[17] = system: SR leukemia
[18] = system: PC-3 prostate
[19] = system: SK-MEL-2 melanoma

Structure (SMILES): O=C1CC(=O)N(c2ccccc2)O1
- growth [1]: 85%
- growth [2]: 110%
- growth [3]: 104%
- growth [4]: 97.6%
- growth [5]: 93.9%
- growth [6]: 89.5%
- growth [7]: 107%
- growth [8]: 108%
- growth [9]: 94.9%
- growth [10]: 61.7%
- growth [11]: 122%
- growth [12]: 97.4%
- growth [13]: 94.8%
- growth [14]: 94.6%
- growth [15]: 110%
- growth [16]: 114%
- growth [17]: 110%

Structure (SMILES): COC(=O)CC1=C(C)/C(=C/c2[nH]c(-c3ccc[nH]3)cc2OC)N=C1C
- growth [1]: -38.6% (active)
- growth [2]: 32.3%
- growth [3]: 5.15% (active)
- growth [4]: -92.8% (active)
- growth [5]: -46.5% (active)
- growth [6]: -57.6% (active)
- growth [7]: -3.01% (active)
- growth [8]: 27.9%
- growth [9]: 21.4%
- growth [10]: -68.9% (active)
- growth [11]: 6.46% (active)
- growth [12]: -13.4% (active)
- growth [13]: 8.04% (active)
- growth [14]: -5.38% (active)
- growth [15]: -13.5% (active)
- growth [16]: -49% (active)
- growth [17]: -47.8% (active)

Structure (SMILES): O=C(CCc1nnc(SCc2ccccc2)s1)c1nc2ccccc2[nH]1
- growth [1]: 90.5%
- growth [2]: 93.2%
- growth [4]: 99.4%
- growth [5]: 84.8%
- growth [6]: 80.8%
- growth [7]: 108%
- growth [8]: 93.8%
- growth [9]: 92.7%
- growth [10]: 74.3%
- growth [11]: 95.8%
- growth [12]: 94.4%
- growth [13]: 90.7%
- growth [14]: 72.7%
- growth [15]: 68.1%
- growth [16]: 70.1%

Structure (SMILES): O=C1NCN(c2ccccc2)C12CCN(CCCC(c1ccc(F)cc1)c1ccc(F)cc1)CC2
- growth [1]: 72%
- growth [2]: 78.2%
- growth [3]: 55.2%
- growth [18]: 96.3%
- growth [4]: 41.4%
- growth [5]: 78.2%
- growth [6]: 61.9%
- growth [7]: 56.8%
- growth [19]: 81%
- growth [9]: 60.5%
- growth [10]: 26.1%
- growth [11]: 66.1%
- growth [12]: 61.7%
- growth [13]: 76.8%
- growth [14]: 57.7%
- growth [15]: 94.4%
- growth [16]: 34.3%
- growth [17]: 8.54% (active)

Structure (SMILES): CCCCCCC(C)(O)c1ccccc1 (stereo not drawn)
- growth [1]: 90.6%
- growth [2]: 104%
- growth [3]: 109%
- growth [4]: 109%
- growth [5]: 96.5%
- growth [6]: 92%
- growth [7]: 115%
- growth [9]: 96.7%
- growth [10]: 80.3%
- growth [12]: 103%
- growth [13]: 96.8%
- growth [14]: 145%
- growth [15]: 91.9%
- growth [16]: 106%

Structure (SMILES): Cc1cc(C)c2c(c1)N1OC(C2)C[C@H]1/C=C/c1ccccc1 (stereo partly drawn)
- growth [1]: 109%
- growth [2]: 103%
- growth [3]: 107%
- growth [4]: 93.7%
- growth [5]: 88%
- growth [6]: 94.4%
- growth [7]: 104%
- growth [8]: 90%
- growth [9]: 92.2%
- growth [10]: 79.1%
- growth [11]: 108%
- growth [12]: 112%
- growth [13]: 85.6%
- growth [14]: 99.9%
- growth [15]: 92.9%
- growth [16]: 77.7%
- growth [17]: 83.2%
